Screens: PubChem, National Center for Advancing Translational Sciences (NCATS)
Shown are actives, neighbours in structure and some others; about 0.52% of the full set was active somewhere.
aGlu spleen mod = qHTS Assay for Inhibitors and Activators of Human alpha-Glucosidase From Spleen Homogenate; human spleen homogenate, 4-MU-alpha-glucoside fluorescence; Potency, µM (doses to about 79.9 µM), for the others: at the highest dose activity change, negative = inhibition, most hits filed as inhibitors; Lysosomal alpha-glucosidase (Homo sapiens), P10253; AID 2112, 2009; hit rate 0.006% among 240,000;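 also: 0% = enzyme with vehicle and -100% = no enzyme basal signal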
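Enzyme source: human spleen homogenate, 1 ug/well. Buffer 50 mM citric acid/K phosphate pH 5.0, 0.01% Tween-20. 4-MU-alpha-glucoside 1 mM; 37 C x 40 min; NaOH/glycine stop; fluorescence.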
N370S GC = qHTS Assay for Inhibitors and Activators of N370S glucocerebrosidase as a Potential Chaperone Treatment of Gaucher Disease; N370S GC spleen homogenate, 4MU-glucoside fluorescence; Potency, µM (top dose mostly 59.4 µM), for the others: at the highest dose activity change, negative = inhibition, usual class: inhibitors; Lysosomal acid glucosylceramidase (Homo sapiens), P04062; hit rate 0.092% among 330,000;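 also: 0% = full enzyme activity and -100% = no enzyme basal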
LMNA splice mod = qHTS Assay for Modulators of Lamin A Splicing; HeLa LMNA splicing GFP/RFP minigene ratio, 48 h; hit rate 0.01% among 200,000; AID 1487, 2009; Potency, µM (series often up to 46.1 µM), inactives show at the highest dose ratio change, negative = inhibition, most hits filed as inhibitors; active = well fitted inhibition curve with a large enough effect in the signal ratio, with a control signal flat, not every such curve was filed as active; inconclusive = small, poorly fitted or top-dose-only effect, or effect the other way, or a change in a side signal; the % refers to the signal ratio
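Read-out is the ratio of GFP to DsRed2 object intensity, acquired by 488 nm laser-scanning cytometry on HeLa lamin A-EGFP minigene reporter cells. Compound incubation 48 hrs at 37 °C in Opti-MEM with 2% FBS; DMSO 0.5% final.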
GAA glycogen = qHTS Assay for Inhibitors and Activators of Human alpha-Glucosidase Cleavage of Glycogen. Potency, µM (titrated, usually from 76.4 µM), without a hit: at the highest dose activity change, negative = inhibition, actives largely listed as inhibitors. Lysosomal alpha-glucosidase (Homo sapiens), P10253. AID 2100, 2009. hit rate 0.38% among 300,000. recombinant GAA, glycogen substrate, Amplex Red glucose oxidase fluorescence;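 also: 0% = full enzyme reaction and -100% = no-enzyme basal signal; the screen sought inhibitors and activators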
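Recombinant enzyme (4 nM final) with compounds titrated up to 77 uM and bovine liver glycogen (30 ug) in citrate pH 5.0, 0.01% Tween-20, 37 C 40 min. Released glucose detected by Amplex Red/glucose oxidase (Ex 573/Em 610); AC50 from Hill fits.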
GAA inhib = qHTS Assay for Inhibitors of Human alpha-Glucosidase as a Potential Chaperone Treatment of Pompe Disease; Lysosomal alpha-glucosidase (Homo sapiens), P10253; purified human GAA, 4-MU-alpha-glucoside fluorescence; Potency, µM (doses to about 76.9 µM), inactives show at the top dose activity change, negative = inhibition, actives largely listed as inhibitors; hit rate 0.005% among 200,000;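 also: plate controls were uninhibited enzyme wells for no effect and no-enzyme background for full effect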
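Compounds are titrated up to 77 uM against 4 nM human enzyme. Substrate 4-methylumbelliferyl-alpha-D-pyranoside (400 uM) reacts 20 min at room temperature in pH 5.0 buffer; liberated 4-methylumbelliferone is read at 440 nm.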
Luc counter = Counterscreen for Luciferase (Kinase-Glo TM) Inhibition. Kinase-Glo luciferase, ATP luminescence, 8 min. Potency, µM (doses to about 38.3 µM), inactives show top-dose activity change, negative = inhibition, usual class: inhibitors. hit rate 0.28% among 200,000. AID 1379, 2008; also: nearly all actives have a fitted effect of over 60% in size
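Compound is pinned into ATP-containing buffer (10 uM ATP, imidazole pH 7.2, 7 mM MgCl2). Kinase-Glo luciferase reagent is then added. Light output is recorded following an 8-min room-temperature incubation.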
Active calls of the source: *; ? = inconclusive; . = no result given; ! = a repeat was not active; [ ] = another dose, or the depositor's remark. Unless noted, calls follow the shape of the dose curve; as a rule, active = well fitted curve in the direction sought with a large enough effect; inconclusive = small, poorly fitted or top-dose-only effect, or another doubt; inactive = no such curve, though single readings can be large; an effect the other way counts as inactive or inconclusive. Unless noted, % is scaled to controls: 0 for no effect and ±100 for the full control effect; potency is read from the fitted curve at half-maximal effect.

SMILES	aGlu spleen mod	N370S GC	LMNA splice mod	GAA glycogen	GAA inhib	Luc counter
O=C(NCc1cccs1)Nc1cccs1	-5%	-13%	9%	4µM*	-3%	-7%
O=C1c2ccccc2-c2nnc(-c3ccc(O)cc3)cc21	-1%	-13%	.	4%	-4%	11µM*
Cc1nc(NS(=O)(=O)c2ccccc2)sc1C(=O)NN	1%	-5%	?	?	14%	2%
CC(=O)c1cccc(NC(=O)C2CCCN(c3nnc(-n4cccc4)s3)C2)c1 (stereo unspecified)	.	.	-13%[46 µM]	.	.	.
Cc1cccc2nc(-c3ccco3)c(Nc3ccc4c(c3)OCO4)n12	4%	-7%	.	?	-3%	4%
COc1ccc(-c2nc3ccccc3s2)cc1NC(=O)c1ccc(C#N)cc1F	.	.	.	2%[76.3 µM]	.	.
CC(=O)n1cc(N(C(=O)CCl)c2ccc(Cl)cc2)c2ccccc21	0%	16µM*	.	-9%	.	.
COC(=O)c1ccccc1N/C=C/C(=O)c1ccc(Br)cc1	-29%	12%	-19%	-3%	5%	-6%
Cc1c(C(=O)O)c(O)cc2c1C(=O)c1c(O)c([C@H]3O[C@H](CO)[C@@H](O)[C@H](O)[C@H]3O)c(O)c(O)c1C2=O	1%	-9%	-13%	.	.	13µM*!
CCOc1ccc(NC(=O)CN(c2ccc(OCC)cc2)S(=O)(=O)c2c(C)[nH]c(=O)[nH]c2=O)cc1	-2%	6.3µM*	.	-10%	-2%	-2%
C#Cc1ccc([C@H]2C=C(C(=O)N3CCN(Cc4ccccc4)CC3)O[C@@H](OCc3ccc(CO)cc3)C2)cc1	-13%	5%	.	-9%	.	.
Cc1nonc1C(=O)N/N=C/c1cccc(O)c1	-1%	-5%	-22%	-13%	1%	8.9µM*
COCCCNC(=S)NNC(=S)Nc1ccc(OC)cc1	1%	1%	.	4.5µM*	.	.
CC(C)C(=O)c1ccc(O)c(O)c1	1%	-1%	.	7.1µM*	.	.
O=C1OC2(c3cc(I)c(O)c(I)c3Oc3c2cc(I)c(O)c3I)c2c(Cl)c(Cl)c(Cl)c(Cl)c21	1%	0%	.	.	.	.
N/C(=N/OC(=O)c1ccccc1F)c1nonc1N	3%	17%	.	3%	4%	11µM*
COc1ccc(-c2nnc(SCC(=O)Oc3c(C)cccc3C)o2)cc1OC	.	.	.	0%[76.3 µM]	.	.
C(=N\Nc1nc(-c2cccnc2)nc2ccccc12)/c1ccccc1	-2%	-15%	.	-17%	.	.
CCOc1ccc(NC(=O)Nc2cccs2)cc1	-2%	7%	4%	20µM*	-4%	-22%
CCOc1ccc(N(CC(=O)Nc2ccc(C)cc2)S(=O)(=O)c2c(C)[nH]c(=O)[nH]c2=O)cc1	5%	2.8µM*	.	3%	.	.
Nc1nc(CN2CCCCCC2)nc(Nc2ccccc2)n1	-6%	-9%	-10%	10%	2%	-1%
CCOc1c(Br)cc(CNc2ccc(N3CCN(C(C)=O)CC3)cc2)cc1OC	-1%	-29%	.	32µM*	.	.
N/C(=N\OC(=O)c1ccccc1Cl)c1ccccn1	-11%	2%	-11%	1%	0%	11µM*
Cc1cc(CN2CCN(c3cccc(C)c3C)CC2)cs1	.	.	.	-6%[76.3 µM]	.	.
CCOC(=O)c1c(C)n(-c2ccc(OC)cc2)c2ccc(O)c(CN(C)C)c12	-4%	4%	.	-14%	.	.
SMILES	aGlu spleen mod	N370S GC	LMNA splice mod	GAA glycogen	GAA inhib	Luc counter
COCCNc1ncnc2ccc(-c3ccc(N(C)C)cc3)cc12	-1%	-8%	-3%	.	.	.
O=S(=O)(c1ccccc1)N1CCC2(CCCN(c3ccncc3)C2)CC1	-4%	3%	.	.	.	1%
Cc1cccc(C)c1NC(=O)CSc1nc2ncccc2o1	.	.	-6%[46 µM]	.	.	.
COC(=O)c1cc(Oc2ccc(C(=O)OC)cc2N)cc(C(=O)OC)c1	-3%	3%	11%	-8%	4%	1%
Cc1cc(NC(=O)c2ccc3c(c2)OCCO3)ccc1NC(=O)c1ccco1	1%	2%	.	-8%	11%	11µM*
CC[C@H](C)[C@H](NC(=O)[C@H](Cc1ccccc1)NC(=O)[C@H](C)NC(=O)[C@H](CC(=O)O)NC(=O)[C@H](CCCCN)NC(=O)[C@H](CO)NC(=O)[C@@H]1CCCN1C(=O)[C@@H]1CCC(=O)N1)C(=O)NCC(=O)N[C@@H](CC(C)C)C(=O)N[C@@H](CCSC)C(N)=O	7%	-3%	.	.	.	.
N=c1c2c(-c3ccccc3)c(-c3ccccc3)n(Cc3ccco3)c2ncn1Cc1ccccc1	-17%	-14%	?	7%	-8%	-1%
CC(=O)N(C)C	-5%	.	.	.	.	0%[39.9 µM]
O=C1Cc2cc(S(=O)(=O)N3CCN(c4ccc(Br)cc4)CC3)ccc2N1	.	.	.	-29%[76.3 µM]	.	.
CC(C)c1ccc(CNc2ccc(N3CCOCC3)cc2)cc1	-15%	-11%	6%	28µM*	-6%	1%
